For 40 compounds, cell viability results are on record in the supplement of paper PMC10981050.

Where a name gives a salt, the structure may show the parent alone.

The first experiment has as its system OCI-AML2. The experiment in a line: cell viability relative to vehicle control; higher = less cytotoxic. Conditions: 10 µM; SRSF2 genotype: P95H/wt. In short, it runs like this:
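CRISPR-edited SRSF2 P95 mutant and isogenic wild-type clones of four leukaemia lines were screened against Selleck bioactive, kinase and epigenetic probe libraries, with identity-inconsistent compounds removed. Compounds were acoustically dispensed into 384-well plates at a single 10 µM dose, with 2000 cells in 50 µL medium per well. After 48 h, supernatant was removed and CellTiter-Glo luminescence was read. Viability was expressed as percent of the on-plate DMSO vehicle control, analysed in Genedata Screener.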
In the case of `Nc1[nH]c(=O)ncc1Br` [5-Bromocytosine], the cell viability (as a rule, a read-out of living cells in per cent, often relative to untreated cells) turned out to be 98.1%.

Take `CC[C@H](C)C(=O)O[C@H]1C[C@@H](C)C=C2C=C[C@H](C)[C@H](CC[C@@H]3C[C@@H](O)CC(=O)O3)[C@H]21` [Lovastatin (Mevacor)]: the cell viability amounted to 64.3%. Same read-out and setting: as for `CO/N=C(\C(=O)N[C@@H]1C(=O)N2C(C(=O)[O-])=C(C[N+]3(C)CCCC3)CS[C@H]12)c1csc(N)n1` [Cefepime Dihydrochloride Monohydrate], the figure is 104%; as for `CC(=O)OC(C)C(C)C(=O)OCC12C3CC(C)(C)[C@H](O[C@@H]1C[C@]1(C)C3=CCC3C4(C)CCC(O[C@@H]5O[C@H](C(=O)O)[C@@H](O[C@H]6O[C@H](CO)[C@@H](O)[C@H](O)[C@H]6O)[C@H](O)[C@H]5O[C@@H]5OC[C@@H](O)[C@H](O)[C@H]5O)[C@](C)(CO)C4CCC31C)C2O` (stereo partly drawn) [Sodium Aescinate], 88.5%. Still for that read-out and setting: for `C[C@H]1C[C@H]2[C@@H]3C[C@H](F)C4=CC(=O)C=C[C@]4(C)[C@@]3(F)[C@@H](O)C[C@]2(C)[C@@]1(O)C(=O)CO` [Diflorasone] the value was 92.7%; for `Oc1ccc(CC2NCCc3cc(O)c(O)cc32)cc1` (stereo not drawn) [Higenamine hydrochloride], 94.9%; for `CC(C)(C)[N+]([O-])=Cc1ccc(S(=O)(=O)O)cc1S(=O)(=O)O` [NXY-059 (Disufenton sodium)], 102%. Still for that read-out and setting: as for `CN1CCC(=C2c3ccccc3CCc3sccc32)CC1` [Pizotifen malate], the figure is 81.4%.

Staying with this experiment, now noted: 10 µM; SRSF2 genotype: wt/wt.
As for `NC(=O)[C@@H](CCC(F)(F)F)N(Cc1ccc(-c2ncon2)cc1F)S(=O)(=O)c1ccc(Cl)cc1`, the cell viability was determined as 104%. Same read-out and setting: for `COc1c/c(=C2\C=c3ccccc3=N2)[nH]/c1=C\c1[nH]c(C)cc1C` [Obatoclax mesylate (GX15-070)] the value was 13.3%; for `O=C(O)CC(C(=O)O)n1c(O)c(C2=c3cc(Br)ccc3=NC2=O)sc1=S` (stereo not drawn), 103%; for `COc1cc(NS(=O)(=O)c2ccc(N)cc2)nc(OC)n1` [Sulphadimethoxine], 91.4%. The same measure, in the same setting: as for `NC(=O)[C@@H]1CCCN1C(=O)[C@H](Cc1c[nH]cn1)NC(=O)[C@@H]1CCC(=O)N1` [Protirelin], the figure is 100%; as for `COC(=O)c1cc(OC)c(O)c(OC)c1` [Methyl syringate], 101%; as for `N=c1ccn2c(n1)O[C@H]1[C@H](O)[C@@H](CO)O[C@H]12` [Cyclocytidine HCl], 9.31%. Take `O=P(O)(O)C(O)(Cc1cccnc1)P(=O)(O)O` [Risedronate sodium]: the cell viability turned out to be 98.3%. `CN(C)CCOc1ccc(-c2nc(-c3ccncc3)c(-c3ccc4c(c3)CC/C4=N\O)[nH]2)cc1`: the cell viability is 15.8%. Take `COC(=O)C1=C(C)NC(C)=C(C(=O)OCCN2CCN(C(c3ccccc3)c3ccccc3)CC2)C1c1cccc([N+](=O)[O-])c1` (stereo not drawn) [Manidipine (Manyper)]: the cell viability came to 41%. On the same count and under the same terms, for `COC1CCN(C(=O)c2cc(Cc3n[nH]c(=O)c4ccccc34)ccc2F)CC1` the value was 62.1%; for `C=C1C[C@@]23CC[C@H]4[C@@](C)(CCC[C@@]4(C)C(=O)O[C@@H]4O[C@H](CO)[C@@H](O)[C@H](O)[C@H]4O)[C@@H]2CC[C@]1(O[C@@H]1O[C@H](CO)[C@@H](O)[C@H](O)[C@H]1O[C@@H]1O[C@H](CO)[C@@H](O)[C@H](O)[C@H]1O)C3` [Stevioside], 106%. On the same count and under the same terms, as for `Cc1cc(=O)oc2ccc(O)cc12` [6-Hydroxy-4-methylcoumarin], the figure is 104%; as for `COC1C(O)C(O)C(O)C(O)C1O` (stereo not drawn) [Sequoyitol], 106%. On the same count and under the same terms, as for `CC1(C)O[C@@H]2C[C@H]3[C@@H]4CCC5=CC(=O)C=C[C@]5(C)[C@@]4(F)[C@@H](O)C[C@]3(C)[C@]2(C(=O)CO)O1` [Triamcinolone Acetonide], the figure is 115%.

In the case of `COc1ccc(C(C)=O)c(O)c1` [Paeonol (Peonol)], the cell viability is 91.5%.

With `COc1cccc(/C=N/N(C(=O)C(F)(F)F)c2ccc(C)cc2C)c1`, the cell viability amounted to 106%. Same read-out and setting: as for `C=C1C(=O)[C@]23[C@H](O)[C@H]1CC[C@H]2[C@@]12CO[C@]3(O)[C@@H](O)[C@@H]1C(C)(C)CC[C@@H]2O` [Oridonin (Isodonol)], the figure is 13.2%. On the same count and under the same terms, as for `CN(CCOc1ccc(CC2SC(=O)NC2=O)cc1)c1ccccn1` (stereo not drawn) [Rosiglitazone maleate], the figure is 107%; as for `CC(C)C[C@@H]1NC(=O)[C@@H](C(C)C)NC(=O)[C@@H]2CCCN2C(=O)[C@@H](CC(=O)O)NC(=O)[C@@H](Cc2c[nH]c3ccccc23)NC1=O`, 103%; as for `Cc1cc(Nc2ncc3c(n2)N(C)C(=O)N(c2cc(NC(=O)c4cccc(C(F)(F)F)c4)ccc2C)C3)n(C)n1` [Pluripotin (SC1)], 20.3%.

Turning to `C[C@]12C=CC(=O)C=C1CC[C@H]1[C@@H]3C[C@@H](O)[C@](O)(C(=O)CO)[C@@]3(C)C[C@H](O)[C@@]12F` [Triamcinolone (Aristocort)], the cell viability was determined as 122%.

As for `O=C(O)CCC(=O)O` [Succinic acid], the cell viability came to 97.5%. Consider `CCOP(=O)(OCC)C(=Cc1cc(C(C)(C)C)c(O)c(C(C)(C)C)c1)P(=O)(OCC)OCC`, for which the cell viability was determined as 97%. On the same count and under the same terms, for `O=C(/C=C/C=C/c1ccc2c(c1)OCO2)N1CCCCC1` [Piperine (1-Piperoylpiperidine)] the value was 97.3%; for `Cc1cc(=O)n(-c2ccccc2)n1C` [Antipyrine], 93.4%. The same measure, in the same setting: for `CC(=O)OC(CC(C)C1=C2CC(O)C3C4(C)CCC(=O)C(C)(C)C4CCC3(C)C2(C)CC1)C1OC1(C)C` (stereo not drawn) [Alisol B Acetate] the value was 68.6%; for `CC(=O)Nc1ccccc1` [Acetanilide (Antifebrin)], 102%. In the case of `CCS(=O)(=O)N1CC(CC#N)(n2cc(-c3ncnc4[nH]ccc34)cn2)C1`, the cell viability was determined as 92.9%. Same read-out and setting: for `O=C(O)[C@H]1O[C@@H](Oc2cc3oc(-c4ccc(O)cc4)cc(=O)c3c(O)c2O)[C@H](O)[C@@H](O)[C@@H]1O` [Scutellarin] the value was 109%. `Cc1cc(S(=O)(=O)O)c2c(C)ccc(C(C)C)cc1-2` [Sodium gualenate]: the cell viability is 106%. Same read-out and setting: as for `O=C(Nc1ccc(OC(F)(F)Cl)cc1)c1cnc(N2CC[C@@H](O)C2)c(-c2cc[nH]n2)c1` [Asciminib (ABL001)], the figure is 55%; as for `Nc1[nH]c(=O)ncc1Br` [5-Bromocytosine], 108%; as for `CC[C@H](C)C(=O)O[C@H]1C[C@@H](C)C=C2C=C[C@H](C)[C@H](CC[C@@H]3C[C@@H](O)CC(=O)O3)[C@H]21` [Lovastatin (Mevacor)], 77.8%. Same read-out and setting: as for `CO/N=C(\C(=O)N[C@@H]1C(=O)N2C(C(=O)[O-])=C(C[N+]3(C)CCCC3)CS[C@H]12)c1csc(N)n1` [Cefepime Dihydrochloride Monohydrate], the figure is 113%; as for `CC(=O)OC(C)C(C)C(=O)OCC12C3CC(C)(C)[C@H](O[C@@H]1C[C@]1(C)C3=CCC3C4(C)CCC(O[C@@H]5O[C@H](C(=O)O)[C@@H](O[C@H]6O[C@H](CO)[C@@H](O)[C@H](O)[C@H]6O)[C@H](O)[C@H]5O[C@@H]5OC[C@@H](O)[C@H](O)[C@H]5O)[C@](C)(CO)C4CCC31C)C2O` (stereo partly drawn) [Sodium Aescinate], 93.2%.

In the case of `C[C@H]1C[C@H]2[C@@H]3C[C@H](F)C4=CC(=O)C=C[C@]4(C)[C@@]3(F)[C@@H](O)C[C@]2(C)[C@@]1(O)C(=O)CO` [Diflorasone], the cell viability was 120%. `Oc1ccc(CC2NCCc3cc(O)c(O)cc32)cc1` (stereo not drawn) [Higenamine hydrochloride]: the cell viability was 102%.

With `CC(C)(C)[N+]([O-])=Cc1ccc(S(=O)(=O)O)cc1S(=O)(=O)O` [NXY-059 (Disufenton sodium)], the cell viability came out at 104%.

Turning to `CN1CCC(=C2c3ccccc3CCc3sccc32)CC1` [Pizotifen malate], the cell viability worked out at 83%.
